Reference: PubChem BioAssay (NCI)
Compounds without any hit were thinned out: in the full panel of roughly 83,000, 20% have a hit.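 Testing used 96-well plates and a 48-hour single-concentration exposure. Example: -40 means 40% of the starting cells died.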 A number with no mark means an inactive call. Calls of active or inactive are those of the source. How the source made its calls: active means growth percent below 10; inactive means the rest.

Tests used:
Assay in all cases: NCI-60 one-dose screen, 48 h (100 = growth as untreated, 0 = no growth, -100 = all killed)
Conditions in all cases: 10 µM unless noted
T-47D breast = test system: T-47D breast
BT-549 breast = test system: BT-549 breast
MDA-MB-435 melanoma = test system: MDA-MB-435 melanoma
SW-620 colon = test system: SW-620 colon
MCF7 breast = test system: MCF7 breast
HCT-116 colon = test system: HCT-116 colon
HCC-2998 colon = test system: HCC-2998 colon
KM12 colon = test system: KM12 colon

Compound	growth (T-47D breast)	growth (BT-549 breast)	growth (MDA-MB-435 melanoma)	growth (SW-620 colon)	growth (MCF7 breast)	growth (HCT-116 colon)	growth (HCC-2998 colon)	growth (KM12 colon)
C#CCn1cnc2c(Nc3cccc(NC(=O)CCl)c3)ncnc21	34.7%	35.1%	22.6%	20.6%	14.1%	12.9%	77.6%	37.7%
Nc1ccc([N+](=O)[O-])cc1N=C/C=C/c1ccccc1	66.2%	55%	5.57% (active)	35.3%	51.5%	67.2%	73%	40.3%
Cc1nn(-c2ccccc2)c(N2CCCCC2)c1/C=N/NC(=O)Cn1c(=O)sc2ccccc21	60.3%	79.9%	87.9%	81%	67.3%	77.1%	68.4%	54%
CC1(C)CC[C@]2(C(=O)N3CCOCC3)CC[C@]3(C)C(=CC[C@@H]4[C@@]5(C)C/C(=C/c6ccncc6)C(=O)C(C)(C)[C@@H]5CC[C@]43C)[C@@H]2C1	20.2%	-2.62% (active)	6.81% (active)	10.4%	8.43% (active)	-32.6% (active)	-24.5% (active)	6.58% (active)
O=C(Nc1ccccc1)c1sc(-c2ccccc2)cc1O	101%	95.8%	90%	102%	78.9%	96.5%	101%	85.1%
N=C(N)SCc1cccc2c(CSC(=N)N)cccc12	96.2%	107%	107%	103%	98.2%	101%	104%	94.5%
CCOC(=O)c1c(-c2ccc(Cl)cc2)c(C#N)c2c(C#N)c(N)nn2c1N	46.5%	68.5%	5.38% (active)	52.6%	37.6%	59.5%	83.6%	58.7%
CN1CCN(C(=O)c2cc(-c3ccc4ncnc(N5CCc6cc(F)c(Cl)cc65)c4c3)cnc2N)CC1	-1.85% (active)	-20.4% (active)	-2.06% (active)	4.9% (active)	4.21% (active)	-30.3% (active)	-7.55% (active)	10.7%
CCOC(=O)C/C(=N\Nc1cc(=O)[nH]c2ccc(Cl)cc12)C(=O)OCC	102%	99.3%	102%	93.8%	96.5%	100%	97.4%	102%
CCNCc1ccc(O)c2ncccc12	27.3%	40.8%	16.6%	33.1%	17.3%	21.6%	45.9%	29.2%
COc1ccc2cc(-c3ccc(-c4ccc(C(=N)N)s4)s3)ccc2c1	-9.45% (active)	98.6%	0.918% (active)	-64.3% (active)	-60.9% (active)	-29.5% (active)	-58.1% (active)	-14.5% (active)
N#Cc1nc2c(S(=O)(=O)c3ccccc3)c(N)n(Cc3cccnc3)c2nc1C#N	58.6%	65.4%	94.9%	77.7%	91.3%	98.2%	104%	102%
CCCCSCC(=O)c1ccccc1	95.4%	99.9%	106%	105%	98.2%	95.2%	100%	98.5%
Cc1c(N2CN3C[C@H](C)N4CN(c5c(C)n(C)n(-c6ccccc6)c5=O)CN5C[C@@H](C)N(C2)C3C54)c(=O)n(-c2ccccc2)n1C (some centres not stated)	105%	113%	105%	103%	94.9%	96.9%	106%	104%
Cn1cc(/C=C2/C(=O)Nc3ccccc32)c2ccccc21	64.7%	88.4%	106%	102%	69.2%	90.4%	98.2%	14.8%
CCOC(=O)C1=C(C)N=C2SC=C(c3ccccc3)N2[C@H]1c1cn[nH]c1-c1ccc(Cl)cc1	38.8%	34.1%	49.4%	37.7%	21.7%	18.5%	109%	59.4%
O=C(CCCCCCN1CC(=O)N2[C@@H](c3ccc(Cl)cc3)c3[nH]c4ccccc4c3C[C@H]2C1=O)NO	42.1%	77.2%	53.9%	62.9%	46.2%	38.6%	81.2%	75.1%
Fc1ccc(COc2ccc(Nc3ncnc4sc5c(c34)CCCC5)cc2)cc1	86.6%	99.1%	96.1%	92%	88.2%	93.7%	104%	90.1%
COc1cc(N2C(=O)[C@H](c3ccccc3)C2c2ccc(SC)cc2)cc(OC)c1OC (some centres not stated)	61.9%	-6.28% (active)	-23.7% (active)	25.2%	6.93% (active)	0.933% (active)	12.6%	10.2%
O=S(=O)(c1ccccc1)N1CCCN(c2nc(-c3ccccc3)nc3nc(-c4ccccc4)oc23)CC1	99.4%	107%	102%	109%	90.8%	89.5%	108%	113%
COCCCOc1cc(C[C@@H](C[C@H](N)[C@@H](O)C[C@H](C(=O)NCC(C)(C)C(N)=O)C(C)C)C(C)C)ccc1OC	107%	110%	98.9%	105%	95.1%	101%	102%	109%
Fc1ccc(CNc2c3ccccc3nc3ccccc23)cc1	31.1%	80.7%	34.8%	22.8%	7.09% (active)	12.6%	18.3%	28.3%
CN(C)c1ccc(/C=C/C(=O)c2ccccc2)cc1	68.5%	81.3%	28.6%	63.5%	44.7%	67.5%	97.5%	51.4%
C=C1C(=O)O[C@H]2[C@H]1CC/C(COC(=O)c1cc3cc(F)ccc3[nH]1)=C\CC[C@@]1(C)O[C@@H]21	-51.8% (active)	-82.9% (active)	-82% (active)	-69.2% (active)	-61.7% (active)	-87.2% (active)	-83.4% (active)	-48% (active)
C#Cc1cccc(Nc2nc3ccc([N+](=O)[O-])cc3nc2Nc2cccc(C#C)c2)c1	-36.1% (active)	-59.3% (active)	-78% (active)	-64.2% (active)	-12.6% (active)	-94.7% (active)	-80.8% (active)	-77.9% (active)
CCCCCCOC(=O)CC1=C(C)/C(=C/c2[nH]c(-c3ccc[nH]3)cc2OC)N=C1C	-32.8% (active)	-33.9% (active)	-82.4% (active)	-74% (active)	-24.1% (active)	-79% (active)	-47.5% (active)	-51.4% (active)
O=C(/C=C\c1ccco1)/C=C/c1ccco1	112%	101%	98.3%	103%	101%	105%	101%	106%
CCOC(=O)c1c(NC(=O)c2ccc(OC)cc2)sc2c(CN(C)C)c(O)ccc12	77.3%	95.5%	68.8%	70.4%	70.4%	51.3%	23.1%	81.8%
CN1CCN(Cc2ccc(NC(=O)c3cncc(C#Cc4cncc5ncccc45)c3)cc2C(F)(F)F)CC1	60.9%	38.6%	10.6%	-26.7% (active)	13.7%	-58.3% (active)	13.9%	10.7%
